A selection: hits, their analogues and other compounds. The true share with any hit is near 3.9%.
HepG2 tox-1 = counter-screen for TGF-b inhibitors: cytotoxicity in HepG2 cells. actives 0.76% (n = 410,000). Potency, µM (series often up to 46.1 µM), most hits filed as cytotoxic. HepG2 CAGA-GFP viability, ATP luminescence, 18 h
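CellTiter-Glo luminescence gave cytotoxicity after 18 hours at 37 degrees C. The cells were HepG2 CAGA-GFP in 1% FBS DMEM, stimulated with 500 pg/mL TGF-beta after compound addition. %Activity was normalised to no-cell wells (complete cell-killing) and DMSO (no toxicity), and curves were fitted and classified.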
ATXN2 expr inh = reduces ATXN2 reporter expression in HEK-293 cells. Potency, µM (highest dose often 57 µM), hits mostly inhibitors. HEK-293 ATXN2-luciferase reporter, luminescence, 24 h. actives 0.72% (n = 360,000). AID 1745845; further: nearly all actives have a fitted effect of over 55% in size
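qHTS (up to 57 uM final) was run with 24 h compound exposure of reporter cells at 37 °C. Each well was multiplexed: SteadyGlo luminescence measured ATXN2-luciferase expression after a fluorogenic Gly-Phe-AFC viability readout (25 uM final).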
S2 tox = viability counter-screen for ATXN expression inhibitors; S2 cells (HEK-293 line with an ATXN2-luciferase reporter) viability, CellTiter-Fluor protease fluorescence, 24 h; Potency, µM (highest dose often 56.7 µM), actives largely listed as cytotoxic; actives 0.49% (n = 400,000); AID 651635; further: nearly all actives have a fitted effect of over 40% in size
HT1080NT lethal = kills 2HG-producing HT-1080-NT fibrosarcoma cells | HT-1080-NT fibrosarcoma viability, CellTiter-Glo ATP luminescence, 48 h | Potency, µM (doses to about 46.1 µM), actives largely listed as cytotoxic | actives 1.6% (n = 360,000);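 further: NT is the 2HG producing partner of a matched IDH1 knockdown line; nearly all actives have a fitted effect of over 55% in size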
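750 cells/well, RPMI + 5% FBS; 2 h settle, compound pin-transfer, 48 h at 37 degrees C. CellTiter-Glo 10 min RT, luminescence. Normalized to DMSO and media-only wells.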
HT1080 IDH1KD tx = kills HT-1080 cells with IDH1 knockdown. actives 2% (n = 360,000). HT-1080 IDH1 knockdown viability, ATP luminescence, 48 h. Potency, µM (doses to about 46.1 µM), most hits filed as cytotoxic. AID 686971
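Cytotoxicity counter-line: IDH1KD HT-1080, 48 h, CellTiter-Glo. Curves classed by r2, magnitude and activity.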
TGFb inhibitor = inhibitors of TGF-b signaling; HepG2 CAGA-GFP TGF-b/SMAD3 reporter, GFP fluorescence, 18 h; TGF-beta stimulated, 500 pg/mL final; Potency, µM (titrated, usually from 46.1 µM), actives largely listed as inhibitors; actives 1.2% (n = 410,000); AID 588855; further: nearly all actives have a fitted effect of over 65% in size
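First, reporter cells (HEPG2 CAGA-GFP) rested 2 h at 37 degrees C. Next, compounds were pinned in and TGF-beta added to 500 pg/mL final. After 18 h, GFP was imaged per cell and summed per well.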
TGFb CAGA inh = TGF-b pathway inhibition, cherry-pick retest; Potency, µM (top dose mostly 46.1 µM), hits mostly inhibitors; actives 63% (n = 1,600); HepG2 CAGA-GFP TGF-b reporter, GFP fluorescence, 18 h; cells stimulated with TGF-beta, 500 pg/mL; shares compounds with TGFb inhibitor; further: nearly all actives have a fitted effect of over 65% in size
HepG2 tox-2 = counter-screen for TGF-b inhibitors: cytotoxicity in HepG2 cells | HepG2 CAGA-GFP viability, ATP luminescence, 18 h; cells stimulated with TGF-beta, 500 pg/mL | actives 27% (n = 1,600) | shares compounds with TGFb inhibitor | Potency, µM (top dose mostly 46.1 µM), most hits filed as inhibitors; further: nearly all actives have a fitted effect of over 70% in size
CCL64 TGFb inh = TGF-b inhibition, CCL64 orthogonal assay | shares compounds with TGFb inhibitor | CCL64 CAGA-GFP reporter, TGF-b stimulated, GFP fluorescence, 18 h | Potency, µM (top dose mostly 46.1 µM), most hits filed as inhibitors | actives 41% (n = 1,600) | AID 720536; further: nearly all actives have a fitted effect of over 65% in size
TGFb COP inh = TGF-b inhibition validated with COP promoter | shares compounds with TGFb inhibitor | HepG2 COP-GFP TGF-b reporter, GFP fluorescence, 18 h; cells stimulated by added recombinant TGF-beta | Potency, µM (doses to about 46.1 µM), usual class: inhibitors | actives 3% (n = 1,600); further: nearly all actives have a fitted effect of over 70% in size
A number is an active result; – = inactive; ? = inconclusive; · = not tested or not shown. The call rests on the fitted dose curve; in most records, active means well fitted curve in the direction sought with a large enough effect; inconclusive means small, poorly fitted or top-dose-only effect, or another doubt; inactive means no such curve, though single readings can be large; an effect the other way counts as inactive or inconclusive.

SMILES	HepG2 tox-1	ATXN2 expr inh	S2 tox	HT1080NT lethal	HT1080 IDH1KD tx	TGFb inhibitor	TGFb CAGA inh	HepG2 tox-2	CCL64 TGFb inh	TGFb COP inh
COCC(=O)N1c2nc(-c3ccco3)nn2C2(CCCCC2)[C@@H]2CCCC[C@@H]21	–	·	·	·	·	–	·	·	·	·
COc1cc(C2C3=C(COC3=O)Oc3cc4c(cc32)OCO4)cc(OC)c1OC(C)=O (stereo unspecified)	–	–	?	?	?	?	·	·	·	·
CCN(CC)C(=O)[C@H]1C[C@H](CC(=O)NC/C=C(\C)CCC=C(C)C)C(=O)N2CCc3c([nH]c4cc(-c5ccco5)ccc34)[C@]12C	–	?	?	?	?	8.9µM	?	?	13µM	–
CC(C)(C)C(=O)NCCCc1nc2ccccc2n1CCCOc1ccc(Cl)cc1	–	–	–	?	?	13µM	12µM	–	?	–
COCc1c(C(=O)N2CCN(C3CCCCC3)CC2)cnn1-c1ncc(C)c(-c2cccs2)n1	·	·	–	·	·	·	·	·	·	·
CC(=O)C1=C(c2ccc(Br)cc2)N(C(C)=O)n2c(nnc2C2CCCCC2)S1	–	·	·	·	·	–	·	·	·	·
COc1ccc(-c2nc3cc(F)ccc3cc2CN(C(=O)c2ccc3c(c2)OCO3)C2CC2)cc1	·	·	–	·	·	·	·	·	·	·
CCCCCCCCOC(=O)c1cc([N+](=O)[O-])c(Sc2ncnc3nc[nH]c23)c([N+](=O)[O-])c1	12.6µM	?	·	?	13µM	7.08µM	20.6µM	8.2µM	5.8µM	?
CC(C)(C)c1cc(C(C)(C)C)c(NC(=O)c2c[nH]c3ccccc3c2=O)cc1O	·	–	·	·	·	·	·	·	·	·
COc1ccc(S(=O)(=O)Nc2cc(Sc3ncn[nH]3)c(O)c3ccccc23)cc1	3.5µM	·	·	·	·	3.2µM	12µM	?	2.6µM	?
O=C1Cc2c([nH]c3ccc([N+](=O)[O-])cc23)-c2ccccc2N1	–	?	?	–	2.1µM	0.5µM	0.16µM	0.29µM	1.3µM	–
CC1CCCC(C)N1C(=O)Cn1cc(/C=C2/C(=O)Nc3ccccc32)c2ccccc21 (stereo unspecified)	–	?	?	?	?	6.31µM	?	–	?	–
CC(=O)OC1CCC2(C)C(CCC3C4CC=C(C(C)=O)C4(C)OC(=O)CC32)C1 (stereo unspecified)	13µM	·	2.5µM	?	10µM	4µM	18µM	12µM	2.9µM	?
CCC1CSC(Nc2ccc(C(=O)/C=C/c3ccc(OC)c(OC)c3)cc2)=N1 (stereo unspecified)	–	?	·	?	?	?	·	·	·	·
COc1cc(/C=N/Nc2nc(N3CCCC3)nc(N3CCCC3)n2)ccc1O	–	–	–	–	–	–	·	·	·	·
Cc1cc(C)cc(NC(=O)Cn2c(=O)oc3cc(S(=O)(=O)N4CCC(C)CC4)ccc32)c1	7.94µM	?	–	?	?	7.94µM	?	–	?	–
COc1ccc(NC(=O)CN2C(=O)COc3ccc(S(=O)(=O)NC4CCCC4)cc32)cc1OC	–	–	–	·	·	–	·	·	·	·
CCOc1cc(CNc2ccccc2)cc(Br)c1OCc1ccccc1F	–	–	–	–	–	–	·	·	·	·
CCC1=Nc2cc(C(=O)NCC3CCCO3)ccc2Sc2ccc(Br)cc21 (stereo unspecified)	–	·	?	?	9.2µM	11.2µM	18.4µM	–	?	–
COc1ccccc1NS(=O)(=O)c1cc(-c2cnc(C3CC3)o2)ccc1C	–	·	?	?	?	?	·	·	·	·
COCCNC(=O)CCc1c(C)nc2c(c(C)nn2-c2ccc(C)cc2)c1C	–	·	–	–	–	–	·	·	·	·
O=C(c1[nH]nc2c1CCc1ccccc1-2)N1CCN(Cc2ccc3c(c2)OCO3)CC1	–	–	–	?	?	11µM	12µM	?	?	–
CCOC(=O)c1cnc2ccc(OCC)cc2c1N1CCN(c2ccccc2)CC1	–	–	–	–	?	?	·	·	·	·
N#CCC1c2ccccc2CCN1C(=O)Nc1ccc(C(F)(F)F)cc1 (stereo unspecified)	–	–	–	?	?	–	·	·	·	·
Oc1ccccc1N=N/C(=N/Nc1ccccc1O)c1ccccc1	–	–	–	–	–	–	·	·	·	·
SMILES	HepG2 tox-1	ATXN2 expr inh	S2 tox	HT1080NT lethal	HT1080 IDH1KD tx	TGFb inhibitor	TGFb CAGA inh	HepG2 tox-2	CCL64 TGFb inh	TGFb COP inh
COc1c(C)cc(S(=O)(=O)Nc2cccc(-c3ccc(N4CCOCC4)nn3)c2)c(C)c1C	–	?	?	·	·	–	·	·	·	·
CC(=O)Nc1cccc(-c2ccnc3c2CC(C(=O)NCC2CCOCC2)O3)c1 (stereo unspecified)	–	–	–	?	?	–	·	·	·	·
COc1cc(C(=O)NCC(c2ccc(F)cc2)N2CCOCC2)ccc1OCc1ccccc1Cl (stereo unspecified)	–	–	–	–	–	20µM	?	?	?	–
Clc1nc(Cl)nc(N(c2ccccc2)c2ccccc2)n1	–	–	–	–	–	?	?	?	?	–
CC(=O)Nc1ncnc2c1c(-c1ccc(Cl)cc1)nn2C(C)(C)C	–	?	?	–	–	3.5µM	2.6µM	?	?	?
O=C(O)c1ccccc1NC(c1ccccc1)c1ccc2cccnc2c1O (stereo unspecified)	–	?	?	–	8.2µM	8.9µM	6.5µM	?	15µM	–
COc1ccc(CNC(=O)[C@@H]2CCCN2C(=O)[C@@H]2Cc3ccccc3CN2C(=O)OC(C)(C)C)cc1	–	–	–	–	–	11µM	13µM	–	–	–
Cc1ccc(-n2ncc3c(N(C)Cc4ccccc4)ncnc32)cc1	–	–	–	·	·	–	·	·	·	·
COc1ccc(-c2[nH]c(-c3cc(OC)c4c(c3)OCO4)nc2-c2ccccc2)cc1	–	–	–	?	?	?	13µM	?	?	–
Cc1ccc(C)c(NC(=O)C2CCCN(S(=O)(=O)c3cccc4nsnc34)C2)c1 (stereo unspecified)	–	–	–	·	·	?	·	·	·	·
CCOC(=O)CCc1ccc(NC(=O)/C=C/c2ccc([N+](=O)[O-])o2)cc1	10µM	?	8.44µM	8.2µM	2.91µM	4.47µM	9.2µM	13µM	?	–
